# Measured values published in the supplement of paper PMC12067093, “Discovery and optimisation of a covalent ligand for TRIM25 and its application to targeted protein ubiquitination” (Chemical Science, 2025).
# Targets with the largest changes are over-represented here; the source holds about 21,000 in all.
# Compound: CC1Cc2ccccc2N1C(=O)C1CCCN(C1)C(=O)CCl (mixture of isomers) [TRIM25 ligand 11 (diastereomer mixture)]
# Test: probe-labelled cysteine peptide fold change vs DMSO (competition) (log2 fold change); higher = less target engagement (more negative = stronger competition)
# Conditions: THP-1, incubation time: 4 h
# 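Also: competitive chemoproteomic profiling in live THP-1 cells with an iodoacetamide desthiobiotin (IA-DTB) probe, comparing probe-labelled peptide intensities in compound-treated cells against DMSO-treated controls.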
# Sequence of UniProt O75607 (O75607 whole entry, looked up): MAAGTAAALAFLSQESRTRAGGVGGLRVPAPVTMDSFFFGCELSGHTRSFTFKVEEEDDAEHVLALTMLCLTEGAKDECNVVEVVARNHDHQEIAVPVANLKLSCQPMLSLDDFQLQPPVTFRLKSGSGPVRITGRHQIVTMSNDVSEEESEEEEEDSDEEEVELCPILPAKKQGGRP
# Sequence of UniProt Q86X76 (Q86X76 whole entry, looked up): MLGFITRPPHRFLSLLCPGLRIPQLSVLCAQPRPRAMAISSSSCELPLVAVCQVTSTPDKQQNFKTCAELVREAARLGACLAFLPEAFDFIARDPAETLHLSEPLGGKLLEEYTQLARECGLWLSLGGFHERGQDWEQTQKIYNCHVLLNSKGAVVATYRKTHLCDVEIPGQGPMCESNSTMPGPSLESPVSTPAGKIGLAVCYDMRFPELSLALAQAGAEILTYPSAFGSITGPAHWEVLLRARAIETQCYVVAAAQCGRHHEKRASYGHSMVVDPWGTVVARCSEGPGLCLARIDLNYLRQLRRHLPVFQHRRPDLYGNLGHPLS
# Sequence of UniProt Q9NTI5 (Q9NTI5 whole entry, looked up): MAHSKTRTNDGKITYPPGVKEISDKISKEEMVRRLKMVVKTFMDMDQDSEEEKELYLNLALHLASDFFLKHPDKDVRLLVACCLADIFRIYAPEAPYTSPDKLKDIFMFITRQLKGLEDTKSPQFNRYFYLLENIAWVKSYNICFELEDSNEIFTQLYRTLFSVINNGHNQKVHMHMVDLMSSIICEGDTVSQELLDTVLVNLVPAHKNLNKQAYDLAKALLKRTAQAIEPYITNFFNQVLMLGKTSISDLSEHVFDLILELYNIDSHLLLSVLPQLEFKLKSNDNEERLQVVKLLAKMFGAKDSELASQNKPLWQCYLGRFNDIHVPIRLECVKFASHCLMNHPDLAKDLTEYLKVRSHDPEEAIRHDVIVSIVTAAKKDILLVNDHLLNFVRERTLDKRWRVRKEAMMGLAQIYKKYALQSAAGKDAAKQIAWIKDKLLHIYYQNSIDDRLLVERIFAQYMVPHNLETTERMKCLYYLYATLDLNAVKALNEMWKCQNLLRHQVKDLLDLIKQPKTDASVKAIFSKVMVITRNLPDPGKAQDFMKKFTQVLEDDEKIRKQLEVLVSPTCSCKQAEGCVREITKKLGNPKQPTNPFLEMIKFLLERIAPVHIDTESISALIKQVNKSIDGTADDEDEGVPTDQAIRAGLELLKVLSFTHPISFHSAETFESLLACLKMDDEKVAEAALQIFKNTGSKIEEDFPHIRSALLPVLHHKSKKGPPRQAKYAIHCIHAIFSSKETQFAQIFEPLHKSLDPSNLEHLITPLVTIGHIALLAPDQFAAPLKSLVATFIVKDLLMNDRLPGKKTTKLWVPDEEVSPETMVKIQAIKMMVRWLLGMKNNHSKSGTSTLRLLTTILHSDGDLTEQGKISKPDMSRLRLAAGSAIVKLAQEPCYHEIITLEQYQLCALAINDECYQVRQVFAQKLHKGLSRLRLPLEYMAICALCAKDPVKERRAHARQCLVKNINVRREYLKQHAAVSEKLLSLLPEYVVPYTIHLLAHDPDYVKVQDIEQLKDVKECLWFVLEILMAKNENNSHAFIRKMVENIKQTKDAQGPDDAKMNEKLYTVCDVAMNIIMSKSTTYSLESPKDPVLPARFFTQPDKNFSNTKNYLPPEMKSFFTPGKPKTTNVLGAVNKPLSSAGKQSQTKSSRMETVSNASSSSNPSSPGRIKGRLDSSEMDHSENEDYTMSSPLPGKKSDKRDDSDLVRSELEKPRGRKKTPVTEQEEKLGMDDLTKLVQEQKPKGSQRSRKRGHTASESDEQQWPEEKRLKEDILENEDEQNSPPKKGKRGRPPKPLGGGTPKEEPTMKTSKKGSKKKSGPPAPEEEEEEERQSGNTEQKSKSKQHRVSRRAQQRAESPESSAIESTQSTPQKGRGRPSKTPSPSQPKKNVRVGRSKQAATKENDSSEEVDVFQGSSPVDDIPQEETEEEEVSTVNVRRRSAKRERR
# Sequence of UniProt Q9BXW6 (Q9BXW6 whole entry, looked up): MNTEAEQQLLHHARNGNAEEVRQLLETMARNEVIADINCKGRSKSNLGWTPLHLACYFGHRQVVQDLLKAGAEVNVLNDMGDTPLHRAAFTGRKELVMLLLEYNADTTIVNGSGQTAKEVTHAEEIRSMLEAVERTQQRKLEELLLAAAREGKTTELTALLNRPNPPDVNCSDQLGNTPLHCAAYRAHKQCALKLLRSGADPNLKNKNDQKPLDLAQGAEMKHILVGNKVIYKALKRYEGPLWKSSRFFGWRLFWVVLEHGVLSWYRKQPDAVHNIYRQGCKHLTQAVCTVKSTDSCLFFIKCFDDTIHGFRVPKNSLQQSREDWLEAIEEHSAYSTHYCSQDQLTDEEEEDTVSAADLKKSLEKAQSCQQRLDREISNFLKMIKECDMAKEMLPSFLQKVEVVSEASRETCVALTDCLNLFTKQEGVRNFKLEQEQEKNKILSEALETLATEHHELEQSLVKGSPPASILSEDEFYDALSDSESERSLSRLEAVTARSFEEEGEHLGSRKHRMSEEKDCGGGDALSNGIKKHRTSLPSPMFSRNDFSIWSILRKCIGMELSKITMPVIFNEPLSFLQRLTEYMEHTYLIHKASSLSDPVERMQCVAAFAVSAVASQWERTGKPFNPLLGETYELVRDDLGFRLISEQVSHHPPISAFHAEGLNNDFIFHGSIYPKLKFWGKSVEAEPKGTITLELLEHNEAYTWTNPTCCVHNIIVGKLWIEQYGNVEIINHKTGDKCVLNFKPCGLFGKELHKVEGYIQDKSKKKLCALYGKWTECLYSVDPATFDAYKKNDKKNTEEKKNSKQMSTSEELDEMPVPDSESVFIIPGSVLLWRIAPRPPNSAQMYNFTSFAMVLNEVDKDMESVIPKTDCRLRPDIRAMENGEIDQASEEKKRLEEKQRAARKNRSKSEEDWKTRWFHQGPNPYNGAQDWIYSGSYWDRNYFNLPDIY
# Sequence of UniProt P17568 (P17568 whole entry, looked up): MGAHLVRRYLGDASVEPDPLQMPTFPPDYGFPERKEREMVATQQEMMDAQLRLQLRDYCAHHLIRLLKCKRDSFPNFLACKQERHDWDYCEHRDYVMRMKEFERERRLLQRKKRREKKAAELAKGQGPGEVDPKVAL
# Sequence of UniProt Q5JVF3 (Q5JVF3 whole entry, looked up): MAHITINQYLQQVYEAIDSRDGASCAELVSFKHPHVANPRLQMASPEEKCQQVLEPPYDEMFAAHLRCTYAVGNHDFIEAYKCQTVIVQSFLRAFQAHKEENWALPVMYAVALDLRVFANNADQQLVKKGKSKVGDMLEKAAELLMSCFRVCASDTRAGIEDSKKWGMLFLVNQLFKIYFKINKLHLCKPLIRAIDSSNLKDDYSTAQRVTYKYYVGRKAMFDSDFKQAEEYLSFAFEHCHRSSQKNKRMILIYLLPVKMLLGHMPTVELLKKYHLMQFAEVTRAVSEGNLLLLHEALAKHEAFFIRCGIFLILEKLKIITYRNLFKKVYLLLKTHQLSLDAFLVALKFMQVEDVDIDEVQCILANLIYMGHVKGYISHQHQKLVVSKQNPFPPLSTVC
# Sequence of UniProt Q96E22 (Q96E22 whole entry, looked up): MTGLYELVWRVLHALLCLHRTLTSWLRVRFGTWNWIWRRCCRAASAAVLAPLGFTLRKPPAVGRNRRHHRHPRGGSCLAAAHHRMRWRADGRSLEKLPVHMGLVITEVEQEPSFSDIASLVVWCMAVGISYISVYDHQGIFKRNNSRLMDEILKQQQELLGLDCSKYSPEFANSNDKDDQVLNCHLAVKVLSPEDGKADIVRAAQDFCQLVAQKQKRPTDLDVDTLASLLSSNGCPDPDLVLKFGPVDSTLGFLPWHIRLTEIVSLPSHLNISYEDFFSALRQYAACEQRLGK
# Sequence of UniProt P09874 (P09874 whole entry, looked up): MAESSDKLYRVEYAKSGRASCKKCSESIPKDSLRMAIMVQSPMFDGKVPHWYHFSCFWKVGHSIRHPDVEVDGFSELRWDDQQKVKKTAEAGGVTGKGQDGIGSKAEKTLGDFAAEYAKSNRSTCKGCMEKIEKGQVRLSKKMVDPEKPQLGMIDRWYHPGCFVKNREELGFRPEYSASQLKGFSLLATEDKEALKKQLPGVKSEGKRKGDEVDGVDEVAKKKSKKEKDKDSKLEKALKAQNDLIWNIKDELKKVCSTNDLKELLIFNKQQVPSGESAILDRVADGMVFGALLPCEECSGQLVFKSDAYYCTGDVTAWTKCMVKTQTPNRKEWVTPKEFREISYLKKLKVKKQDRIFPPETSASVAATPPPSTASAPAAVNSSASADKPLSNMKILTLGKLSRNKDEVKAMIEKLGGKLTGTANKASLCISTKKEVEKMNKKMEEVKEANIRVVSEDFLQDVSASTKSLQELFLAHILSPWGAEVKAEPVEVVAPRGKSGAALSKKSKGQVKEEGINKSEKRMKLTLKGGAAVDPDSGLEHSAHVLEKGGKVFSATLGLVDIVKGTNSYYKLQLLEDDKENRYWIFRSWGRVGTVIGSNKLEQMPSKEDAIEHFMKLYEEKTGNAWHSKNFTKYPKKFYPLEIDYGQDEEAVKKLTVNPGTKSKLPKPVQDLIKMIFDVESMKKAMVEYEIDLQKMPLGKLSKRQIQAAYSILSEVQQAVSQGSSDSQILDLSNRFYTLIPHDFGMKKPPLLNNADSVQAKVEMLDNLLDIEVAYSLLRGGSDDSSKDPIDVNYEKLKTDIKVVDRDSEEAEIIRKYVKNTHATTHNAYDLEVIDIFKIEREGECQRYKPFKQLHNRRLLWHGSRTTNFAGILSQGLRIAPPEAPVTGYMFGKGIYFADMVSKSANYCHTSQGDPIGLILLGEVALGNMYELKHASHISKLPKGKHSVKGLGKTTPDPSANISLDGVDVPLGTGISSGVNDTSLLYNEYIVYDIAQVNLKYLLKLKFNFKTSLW
Target,probe-labelled cysteine peptide fold change (10 µM),probe-labelled cysteine peptide fold change (50 µM)
PABPC4_Q13310-3_488_VGSECPDR (UniProt Q13310),-0.118,-0.166
PALD1_Q9ULE6_631_IPMPDFCAPREEDFDQLLEALR (UniProt Q9ULE6),0.052,0.057
OTX1_P32242_340_LNFNSPDCLDYK (UniProt P32242),0.161,-0.0204
OSBPL1A_Q9BXW6_520_DCGGGDALSNGIK (UniProt Q9BXW6),0.00496,0.0314
NCKIPSD_Q9NZQ3_138_QPNGVCR (UniProt Q9NZQ3),-0.0933,-0.32
NIT1_Q86X76_251+259_AIETQCYVVAAAQCGR (UniProt Q86X76),0.553,0.575
ORC3_Q9UBD5_158_LISQLMDCCVDIK (UniProt Q9UBD5),-0.0854,-0.134
PAICS_P22234_266_SESQCR (UniProt P22234),1.85,1.12
PDS5B_Q9NTI5_732_YAIHCIHAIFSSK (UniProt Q9NTI5),-0.00231,0.0228
PAK2_Q13177_352_ECLQALEFLHANQVIHR (UniProt Q13177),0.0134,0.223
NEDD4_P46934-4_4_ATCAVEVFGLLEDEENSR (UniProt P46934),-0.669,-0.509
PDS5A_Q29RF7_686_VLSFTHPTSFHSAETYESLLQCLR (UniProt Q29RF7),-0.152,-0.172
PCID2_Q5JVF3_25_DGASCAELVSFK (UniProt Q5JVF3),-0.115,-0.0805
NUP188_Q5SRE5_161_VEYADCVDK (UniProt Q5SRE5),0.394,0.321
NOL10_Q9BSC4_147_DFSYHYPSCDLYFVGASSEVYR (UniProt Q9BSC4),-0.459,-0.299
NLRX1_Q86UT6_259_LAGTGLCSDPEEPQEPAAIIVNLLR (UniProt Q86UT6),0.274,-0.746
NDUFB7_P17568_90_HDWDYCEHR (UniProt P17568),0.161,0.191
PCBP3_P57721_141_LVVPASQCGSLIGK (UniProt P57721),-0.0567,-0.121
NPM3_O75607_79_VEEEDDAEHVLALTMLCLTEGAKDECNVVEVVAR (UniProt O75607),-0.083,0.00371

Target,probe-labelled cysteine peptide fold change (10 µM),probe-labelled cysteine peptide fold change (50 µM)
NVL_O15381_460_LPQAFDFCHLAHLTPGFVGADLMALCR (UniProt O15381),-0.219,-0.00784
NOL9_Q5SY16_219_WSMQNFSPQCSIVLLEHLK (UniProt Q5SY16),0.0873,0.0078
NUP107_P57740_749_EHLCIR (UniProt P57740),0.128,0.0884
PDLIM1_O00151_286_HRHPECYVCTDCGTNLK (UniProt O00151),0.117,0.192
P4HB_P07237_312_ILEFFGLKKEECPAVR (UniProt P07237),-0.567,-0.501
NLN_Q9BYT8_451_YNHAACFGLQPGCLLPDGSR (UniProt Q9BYT8),0.193,0.181
PAFAH1B1_P43034_281_EHEHVVECISWAPESSYSSISEATGSETK (UniProt P43034),-0.156,0.158
NUP133_Q8WUM0_700+702_EVSQVDTICECLLEHEEQVLR (UniProt Q8WUM0),0.507,0.631
PCDH17_O14917_335_DLGPNPIPAHCK (UniProt O14917),0.6,0.546
NUS1_Q96E22_235_QKRPTDLDVDTLASLLSSNGCPDPDLVLK (UniProt Q96E22),-0.332,-0.641
NDRG3_Q9UGV2_30_NFQDFDCQEHDIETTHGVVHVTIR (UniProt Q9UGV2),0.0929,0.0549
PATZ1_Q9HBE1_297_EAGILPCGLCGK (UniProt Q9HBE1),0.00899,-0.0723
NT5DC2_Q9H857_475_FSDLYMASLSCLLNYR (UniProt Q9H857),0.0123,0.0662
NOB1_Q9ULX3_147_GHSACEPENLEFSSFMFWR (UniProt Q9ULX3),-0.0264,-0.119
NUP210_Q8TEM1_746_FVCAPPSR (UniProt Q8TEM1),0.0568,0.329
PARP1_P09874_908_SANYCHTSQGDPIGLILLGEVALGNMYELK (UniProt P09874),-0.146,-0.761
NKRF_O15226_386_VFLQDHCLAEGYGTKK (UniProt O15226),-0.274,-0.153
NVL_O15381_803_EASICALR (UniProt O15381),0.0326,0.175
NEMF_O60524_663_VDESCVWR (UniProt O60524),0.233,0.569
